Bioassay records from PubChem BioAssay.
TMEM16A inh: inhibitors of mouse TMEM16A calcium-activated chloride channel. HEK293 TMEM16A/YFP iodide influx fluorescence, ionomycin. Q8BHY3. 310,000 compounds, 1.2% hits. AID 588511. normalized B-score (activity score, 25-100; higher = stronger inhibition) at 10 µM;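 active means ratio plate-corrected score three or more library SD toward inhibition, starting fluorescence score within five deviations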;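 further: score derived from kinetic fluorescence span divided by baseline fluorescence per well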
Target sequence (Q8BHY3 whole entry, looked up): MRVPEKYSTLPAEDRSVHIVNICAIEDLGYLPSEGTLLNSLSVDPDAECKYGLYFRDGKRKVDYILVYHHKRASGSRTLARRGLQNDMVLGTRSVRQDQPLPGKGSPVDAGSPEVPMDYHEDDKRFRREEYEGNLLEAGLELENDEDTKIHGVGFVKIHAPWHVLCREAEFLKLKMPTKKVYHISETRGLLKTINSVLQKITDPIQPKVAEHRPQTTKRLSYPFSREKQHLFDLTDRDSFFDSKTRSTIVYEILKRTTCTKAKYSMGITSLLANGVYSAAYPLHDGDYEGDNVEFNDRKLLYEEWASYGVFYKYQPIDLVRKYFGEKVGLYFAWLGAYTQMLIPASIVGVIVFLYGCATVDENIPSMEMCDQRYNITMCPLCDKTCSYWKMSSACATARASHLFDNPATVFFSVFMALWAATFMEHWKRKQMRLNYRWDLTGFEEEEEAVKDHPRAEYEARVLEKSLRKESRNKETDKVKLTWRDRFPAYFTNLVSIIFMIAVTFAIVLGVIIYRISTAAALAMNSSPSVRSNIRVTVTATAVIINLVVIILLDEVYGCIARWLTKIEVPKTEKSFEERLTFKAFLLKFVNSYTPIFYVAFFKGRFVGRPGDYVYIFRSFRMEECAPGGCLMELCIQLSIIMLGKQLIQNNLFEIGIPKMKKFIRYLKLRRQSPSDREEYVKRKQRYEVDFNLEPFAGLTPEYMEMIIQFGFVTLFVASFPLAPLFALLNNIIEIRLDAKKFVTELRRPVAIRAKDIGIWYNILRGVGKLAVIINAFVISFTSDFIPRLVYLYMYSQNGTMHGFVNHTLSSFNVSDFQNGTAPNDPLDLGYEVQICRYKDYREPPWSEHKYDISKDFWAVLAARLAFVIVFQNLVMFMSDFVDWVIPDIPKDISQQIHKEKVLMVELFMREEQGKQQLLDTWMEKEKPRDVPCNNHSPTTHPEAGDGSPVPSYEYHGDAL
CHT block: human CHT choline transport inhibition; Q9GZV3; CHT-expressing cells, membrane potential dye, choline response; hits give low values; B-score at 10 µM; 310,000 compounds, 0.86% hits; AID 488975;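 active means B-score over 3 SD under the library average, and starting fluorescence ratio not unusually high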;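 further: choline stimulus applied at its EC90 after an EC20 pre-addition; B-score computed on integrated fluorescence ratio after choline addition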
TMEM16A act: activators or potentiators of mouse TMEM16A chloride channel | Q8BHY3 | 340,000 compounds, 0.3% hits | B-score at 10 µM | HEK293 TMEM16A/YFP-H148Q/I152L, iodide quench fluorescence; hits give low values;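 active means fluorescence-ratio B-score plate-corrected deviation score at least 3 library SD below zero, with starting fluorescence score within 5 deviations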;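 further: channel opened by trigger with iodide after compound preincubation; score built on the fluorescence ratio of max minus min over baseline; more negative score means more quench and so TMEM16A activation or potentiation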
GPR7 antag: blocks human GPR7 receptor signaling; inhibition, % at 4.4 µM; 290,000 compounds, 1.1% hits; GPR7-expressing cells, fluorescence antagonist assay; P48145; AID 1861; in the data active means inhibition above about 16%, passing the limit was not always enough;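 further: cells stimulated with the agonist NPW; 0% = agonist with vehicle and 100% = vehicle without agonist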
CHT PAM: allosteric activators of human choline transporter CHT; Q9GZV3; CHT-expressing cells, membrane potential dye, choline EC20; hits give high values; LV-AA mutant CHT in HEK293 cells; B-score at 10 µM; 310,000 compounds, 0.49% hits;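 active means initial fluorescence not abnormally high and integrated response B-score, plate-corrected, over 3 SD above library mean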
Kir21 block: inhibitors of mouse Kir2.1 inward-rectifier potassium channel | P35561 | HEK293-Kir2.1, FluxOR thallium flux fluorescence; hits give low values | B-score at 10 µM | 310,000 compounds, 0.85% hits | AID 1672;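 active means fluorescence ratio B-score at or below minus 3 SD of library scores, with starting-brightness B-score within 2 SD, cut at about -4.2 in these data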;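 further: channel flux triggered by added potassium and thallium sulfate stimulus; B-score of peak minus minimum fluorescence over baseline after thallium stimulus; more negative B-score means stronger Kir2.1 block with less thallium influx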
Active calls of the source: *; i = inactive; x = no result given. An excerpt weighted towards active compounds, which were near 3.7% of everything screened.

SMILES	TMEM16A inh	CHT block	TMEM16A act	GPR7 antag	CHT PAM	Kir21 block
Nc1ccc(S(=O)(=O)N2CCCc3ccccc32)cc1	i	i	i	-4	i	-5.7*
COc1cc(CNCc2ccccc2Cl)ccc1OCC(=O)NC1CCCCC1	i	i	i	-9	i	-4.7*
Cc1noc(C)c1S(=O)(=O)N(C)C[C@H]1Oc2ccc(NC(=O)NC3CCCCC3)cc2C(=O)N([C@H](C)CO)C[C@@H]1C	x	x	i	x	x	x
CN(C)CC/C=C1\c2ccccc2Sc2cc(F)c(Cl)cc21	i	i	i	x	i	-4.8*
COc1ccc(CN2CCNC(=O)C2CC(=O)NCCc2c[nH]c3ccccc23)c(OC)c1 (stereo not drawn)	i	i	i	-10	i	0.07
O=C(C[n+]1ccccc1)Nc1ccccc1C(F)(F)F	i	i	i	-20	i	0.03
CCN1C(=O)CSc2ccc(C(=O)NCc3ccc(OC)cc3)cc21	i	i	i	13	i	-8.9*
Cc1cc(C)c2nc(Nc3nc(CSc4nc5ccccc5[nH]4)cc(=O)[nH]3)nc(C)c2c1	x	x	-6.4*	x	x	x
O=C(CN1c2cccc3cccc(c23)S1(=O)=O)Nc1ccc(F)c(F)c1F	x	x	-5.1*	x	x	x
O=C(CSc1nc(N2CCOCC2)nc(N2CCOCC2)n1)Nc1ccccc1F	i	i	i	-13	i	-0.18
CCC1(C)OC(=O)N2CCc3c(C)[nH]c4c(C)ccc(c34)C21C (stereo not drawn)	i	i	i	18*	i	-1.8
CC1(OC(=O)c2cccs2)C(=O)C=C2C=C3CCCN3C=C2C1=O (stereo not drawn)	i	-5.3*	i	x	i	-2.2
COc1ccc(C[C@H]2CN3C(=NC[C@@H]3Cc3ccc(O)cc3)N2C[C@H](C)NC(=O)c2ccc(C)c(Br)c2)cc1	i	i	i	x	i	-7.3*
CCOc1ccccc1-n1c(SC(C)C(=O)NCC2CCCO2)nc2ccccc2c1=O (stereo not drawn)	x	x	i	x	x	x
CCN(CC)CCNCC(O)(c1ccc(Cl)cc1)c1ccc(Cl)cc1	i	i	i	15	i	-5.6*
Cc1ccc(C2=NN(Cc3nnc(-c4ccccc4)o3)C(=O)SC2)cc1	25*	i	i	8	i	0.07
O=C(O)c1cc2c([nH]c1=O)CCCC2	i	i	i	0	i	-2.3
COc1ccc(NC(=O)Nc2ccc3oc(C)nc3c2)cc1	i	i	i	8	i	0.35
COc1ccc(OC)c(NCc2nnc(-c3ccccc3)o2)c1	i	i	i	-1	i	-0.32
Cc1nonc1C(=O)N/N=C/c1ccc(O)c(O)c1	i	i	i	-1	i	-0.91
O=C(CSc1nnc(SCc2ccc(Cl)cc2)s1)N/N=C/c1ccccc1C(=O)O	i	i	i	-18	i	-0.54
O=[N+]([O-])c1ccc(N2CCN(c3cccc(Cl)c3)CC2)cn1	i	i	i	21*	i	1.1
COc1ccc(C2C(C#N)=C(N)Oc3c2sc2nc(C)cc(C)c32)cc1 (stereo not drawn)	i	i	-7.1*	-3	i	-1.7
Cc1cc(C)n(-c2nc(C)nc(N)n2)n1	i	i	i	5	i	-1.3
OC(CNC1Cc2ccccc2C1)COc1ccc(Cl)cc1 (stereo not drawn)	i	i	i	-1	i	-4.2*
SMILES	TMEM16A inh	CHT block	TMEM16A act	GPR7 antag	CHT PAM	Kir21 block
CCC(C)(C)NC(=O)COc1ccc(C(=O)c2ccccc2)cc1	25*	i	i	-4	i	-0.16
CCCC[C@@H](CNC)NC[C@H](Cc1ccc(O)cc1)NCCc1ccc(OCC)cc1	i	i	i	15	i	-2.2
S=C(NCc1ccc(Cl)cc1)NN1CCOCC1	i	i	i	-8	i	0.68
C=CCC(C)(NCc1ccccc1)c1ccc(C)cc1 (stereo not drawn)	i	i	i	-13	i	-4.9*
CCn1c(SCC(=O)N2CCOCC2)nc2sc3c(c2c1=O)CCCC3	i	i	i	-12	i	0.75
CN(C)C(=O)c1cc(Cl)ccc1Sc1cc(Cl)ccc1Cl	i	i	i	-4	i	-5.4*
Cc1ccc2nc(C(O)C(O)c3nc4ccc(C)cc4[nH]3)[nH]c2c1 (stereo not drawn)	i	i	i	-3	i	0.4
CC1CCN(C(=O)CCC(=O)Nc2nnc(C(F)(F)F)s2)CC1	i	i	i	-5	i	-1.9
O=C(COc1ccc(S(=O)(=O)NCc2ccccc2)cc1Cl)NCc1ccccn1	i	i	i	-10	i	-1.4
CCn1c(SCc2ccc(Cl)cc2)nnc1-c1ccccc1	i	i	i	-3	i	-5.3*
O=C(CN1CCN(S(=O)(=O)c2ccc(Br)cc2)CC1)Nc1ccc2c(c1)OCO2	i	i	i	31*	i	x
Cc1nc(CC(=O)c2ccc(O)cc2O)cs1	i	i	i	2	i	-0.45
COc1ccc(N(CC(O)CN2CCOCC2)S(=O)(=O)c2ccc(C)cc2)cc1 (stereo not drawn)	i	i	i	4	i	0.78
N#CC1=C(S)N(c2ccccc2)C(c2ccc(-c3cc(Cl)ccc3Cl)o2)NC1=O (stereo not drawn)	i	i	i	0	i	-0.78
O=C(Nc1cccc(Cl)c1)c1cc(N=Nc2ccc([N+](=O)[O-])cc2Cl)ccc1O	100*	i	-5.7*	4	i	-2.3
CC(C)C(NC(=O)c1ccc(Cl)c([N+](=O)[O-])c1)C(=O)NCc1ccccn1 (stereo not drawn)	x	x	i	x	x	x
CNC(=O)c1sccc1SCc1ccc(Cl)cc1Cl	i	i	i	4	i	-5.2*
CCOC(=O)c1ccc(-c2ccc3oc(-c4ccsc4)cc(=O)c3c2)cc1F	x	x	i	x	x	x
O=C(Cc1ccccc1)NN1C(=O)C2C3C=CC(C3)C2C1=O (stereo not drawn)	i	i	-38*	3	i	0.85
COc1ccc(S(=O)(=O)Nc2ccccn2)c(C)c1C	i	i	i	-8	i	0.3
N#CC1=C(N)NC(SCC(=O)Nc2ccc(Br)cc2)=C(C#N)C12CCCCC2	100*	i	i	-10	i	2.1
Cc1[nH]c(C)c(S(=O)(=O)N2CCN(c3ccccc3)CC2)c1C(=O)N1CCCCC1	i	i	i	5	i	-0.04
CCN(CC)C(=O)Cn1c(=O)c2ccccc2n2c(=S)sc(-c3cccc(C)c3)c12	i	i	i	-1	i	0.96
CCCn1cc(C(=O)N(C)C2CCCN(Cc3ccccc3F)C2)c(C)n1 (stereo not drawn)	i	i	i	-6	i	0.14
CN(CC(=O)NCCc1ccc(F)cc1)Cc1cccc(Cl)c1	i	i	i	5	i	-7.3*
Nc1nc2c(ccc3ccccc32)s1	i	i	i	x	i	3.1
